Source: PubChem
Cruzain noTriton = qHTS Assay for Promiscuous and Specific Inhibitors of Cruzain (without detergent) | actives 2.3% (n = 200,000) | Cruzipain (Trypanosoma cruzi), P25779 | Potency, µM, for inactives: max response, negative = inhibition, actives largely listed as inhibitors | AID 1476, 2009 | purified cruzain, Z-FR-AMC fluorescence, no detergent;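 further: plate controls were enzyme without inhibitor for no effect and buffer without enzyme for full effect; nearly all actives have a fitted effect of over 40% in size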
Target sequence (P25779 123-467 limits assumed): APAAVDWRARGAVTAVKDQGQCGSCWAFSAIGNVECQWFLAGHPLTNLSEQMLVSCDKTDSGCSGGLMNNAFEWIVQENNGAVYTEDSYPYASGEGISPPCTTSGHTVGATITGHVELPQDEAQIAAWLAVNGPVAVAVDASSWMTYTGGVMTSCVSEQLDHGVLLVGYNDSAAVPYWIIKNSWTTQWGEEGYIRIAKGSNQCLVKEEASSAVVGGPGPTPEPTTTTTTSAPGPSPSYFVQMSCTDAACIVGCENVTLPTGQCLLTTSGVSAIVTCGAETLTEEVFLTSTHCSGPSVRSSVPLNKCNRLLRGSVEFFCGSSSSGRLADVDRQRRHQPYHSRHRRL
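Detergent-free condition (0.00005% Triton X-100) in acetate buffer pH 5.5 with DTT. 1.5 nM enzyme and compound were pre-mixed 15 min, then 2 uM Z-FR-AMC substrate added; reaction progress from fluorescence change between first and third reads (60 s).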
Cruzain Triton = qHTS Assay for Promiscuous and Specific Inhibitors of Cruzain (with detergent) | Cruzipain (Trypanosoma cruzi), P25779 | purified cruzain, Z-FR-AMC fluorescence, 0.01% Triton | Potency, µM, for inactives: max response, negative = inhibition, most hits filed as inhibitors | actives 0.43% (n = 200,000) | AID 1478, 2009;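 further: plate controls were neutral wells for no effect and buffer without enzyme for full effect; nearly all actives have a fitted effect of over 40% in size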
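Enzyme 1.5 nM, Z-FR-AMC 2 uM, NaOAc 100 mM pH 5.5, DTT 5 mM, Triton X-100 0.01%; 15 min RT compound preincubation; kinetic ex360/em450, 60 s delta.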
* hit, by the source's call; u = inconclusive. An excerpt weighted towards active compounds, which were near 2.6% of everything screened. The call rests on the fitted dose curve; in most records, active means well fitted curve in the direction sought with a large enough effect; inconclusive means small, poorly fitted or top-dose-only effect, or another doubt; inactive means no such curve, though single readings can be large; an effect the other way counts as inactive or inconclusive. Potency means the concentration at half of the fitted maximal effect.

SMILES | Cruzain noTriton | Cruzain Triton
COc1ccc(-c2cc(-c3ccccc3)c(C#N)c(SCC(O)CS(=O)(=O)Cc3ccc(Cl)cc3)n2)cc1 (stereo unspecified) | u | 7%
COc1cc(/C=C2\SC(=S)N(Nc3ncc(C(F)(F)F)cc3Cl)C2=O)ccc1O | u | -9%
c1ccc2oc(C3=NNC(=NC4CC4)SC3)cc2c1 | 16µM* | -11%
Cc1nn(-c2ccccc2)c(C)c1/C=N/n1c(-c2ccc(Cl)cc2)n[nH]c1=S | -1% | 0%
COc1ccc(Cl)cc1N1Cc2ccccc2C1 | 25µM* | -4%
Cc1ccccc1-c1cc(C(=O)Nc2sc(C(=O)OC(C)C)c(C)c2C#N)c2ccccc2n1 | 10µM* | 0%
Cc1cc2c3c(c1C)C1(C(=O)N3C(C)(C)CC2C)C(C#N)=C(N)Oc2cc(O)ccc21 (stereo unspecified) | 29% | -8%
Cc1cc(C(=O)Nc2sc3c(c2C#N)CCC(C)C3)no1 (stereo unspecified) | -7% | -2%
COc1cc2c(cc1NC(=O)CSc1ccccc1)oc1ccccc12 | -3% | -8%
O=C(/C=C/c1ccco1)NC(=S)Nc1cc(-c2nc3ccccc3s2)ccc1Cl | 6.3µM* | -7%
COc1ccc(-c2cn(-c3ccc(C)cc3)c(S(=O)(=O)CC(=O)Nc3ccccc3)n2)cc1 | 20µM* | -14%
CCCn1c2ccccc2c2nnc(SC(CC)C(=O)Nc3sc4c(c3C#N)CCCC4)nc21 (stereo unspecified) | 10µM* | 0%
O=c1[nH]c2ccc(Cl)cc2c(O)c1-c1ccccc1 | 0% | 1%
O=C(/C=C\Nc1cccc(F)c1)c1ccc2c(c1)OCO2 | 25µM* | 2%
C=C(C)Cn1c(SCC(=O)c2ccc(Br)cc2)nc2sc3c(c2c1=O)CCCC3 | 5% | -1%
CCOc1ccc(C(=O)NCCCn2ccnc2)cc1 | -8% | 2%
COc1cc2oc(=O)cc(-c3ccc(-c4ccc(C)cc4)cc3)c2c(OC)c1OC | 3% | 3%
O=C(CCc1nnc2n(Cc3ccccc3Cl)c(=O)c3ccccc3n12)Nc1ccc(F)c(F)c1 | 1% | 1%
O=C(N/N=C/c1c(O)n(CCC2=CCCCC2)c(=O)[nH]c1=O)c1ccccc1 | 25µM* | 3%
CC/C(=N\n1nnnc1Nc1ccccc1)c1ccccc1 | -8% | -3%
COC(=O)c1sc(NC(=O)c2cc(-c3ccccc3)nc3ccccc23)c(C#N)c1C | -20% | -6%
Cc1cccc(C(=O)N=c2c(C#N)cc3c(=O)n4cccc(C)c4nc3n2Cc2ccco2)c1 | 16µM* | 8.9µM*
CCS(=O)(=O)c1ccc(C(=O)N2CCN(c3nc4c(OC)ccc(C)c4s3)CC2)cc1 | u | -9%
Fc1cccc(/C=N/NC(=S)Nc2ccccc2Cl)c1 | u | -7%
COC1CCCCC1Nc1cc(C)cc(C)c1 (stereo unspecified) | -7% | 7%
SMILES | Cruzain noTriton | Cruzain Triton
Cc1cc([N+](=O)[O-])cc(C)c1OCC(=O)N/N=C/c1ccc(OC(=O)c2ccccc2)cc1 | 13µM* | -4%
O=C(OCCN1C(=O)c2cccc3c(N4CCOCC4)ccc(c23)C1=O)c1cccc(Cl)c1 | -12% | -5%
Cc1ccc(-n2c(SCC(=O)Nc3ccc4c(c3)OCCO4)nc3c([nH]c4ccccc43)c2=O)cc1 | 25µM* | -7%
CCOC(=O)C1(C)C=C(Nc2ccc(OCC)cc2)C(=O)N1c1ccccc1 (stereo unspecified) | -7% | -4%
O=C(NC(=S)Nc1ccc(N2CCOCC2)cc1)c1ccc2c(c1)OCCO2 | -16% | -9%
CC1CN=C(Nc2cccc3ccccc23)S1 (stereo unspecified) | 0% | -3%
COc1ccc(NC(=O)c2oc3ccccc3c2NC(=O)Cc2coc3ccc(C)cc23)cc1 | 25µM* | -5%
CC(C)CC(=O)NC(=S)Nc1nc(-c2ccc(Cl)cc2)cs1 | u | -6%
Cc1ccc(N=c2sc(C)c(C)n2C)cc1 | -9% | -2%
Cc1ccc(S(=O)(=O)CC#CCOC(=O)c2ccc([N+](=O)[O-])cc2)cc1 | 13µM* | 14µM*
COc1ccc(NC(=O)COC(=O)CNC(=O)c2cc(OC)c(OC)c(OC)c2)cc1 | -10% | -6%
Cc1ccc(/C=C2/CCc3c([nH]c4ccccc34)C2=O)cc1 | 32µM* | 6%
CC(Nc1cccc2ccccc12)C(=O)N/N=C/c1ccccn1 (stereo unspecified) | -5% | -7%
CCn1c(=O)c2c(O)cc(=O)oc2c2ccccc21 | -6% | -4%
Cc1ccc(C(=O)NCC(=O)OCC(=O)Nc2ccc(Cl)cc2C(F)(F)F)cc1C | u | 14µM*
O=S(=O)(c1ccc(Cl)cc1)c1nc(-c2cccc(Br)c2)oc1NCc1ccccc1 | 13µM* | -11%
COc1ccc(/C=C/C(=O)NCC(=O)N/N=C/c2cc(Br)ccc2OCc2ccccc2)cc1 | 6.3µM* | 3%
COCCn1c(=O)c(CCc2ccccc2)nc2cnc(N3CCOCC3)nc21 | u | 2%
Cc1oc2ncn(C)c(=O)c2c1C(=O)NCCCN1CCCCC1C (stereo unspecified) | 4% | 0%
Cc1ccc(NC(=O)N2CCc3c(sc4c3CCCC4)C2c2ccccc2)cc1F (stereo unspecified) | 7.9µM* | -1%
O=C(N/N=C/c1ccc[nH]1)c1ccccc1[N+](=O)[O-] | -10% | -4%
O=C(/C=C/c1ccco1)NC(=S)Nc1nc(-c2ccc3ccccc3c2)cs1 | 4µM* | 2%
CCOC(=O)c1ccc(NC(=O)CSc2nnc3c4ccccc4n(CC)c3n2)cc1 | -11% | -6%
Nc1nc(N)[n+]([O-])c(N)c1NCO | 12% | -4%
COc1ccc(NC(=O)Cc2noc3ccc(C)cc23)cc1Cl | 25µM* | u
SMILES | Cruzain noTriton | Cruzain Triton
COc1ccc(C(=O)Nc2cccc(OC)c2)cc1 | 0% | 4%
Cc1cc(O)ccc1Nc1nc2ccccc2nc1Nc1ccc(O)cc1C | 10µM* | -18%
CCc1ccc(NC(=O)c2ccnc(C(C)(C)C)c2)cc1 | -3% | 3%
Cc1cc(NC(=O)CNC(=O)C2CCCCC2)no1 | 2% | -4%
CC1CCc2c(sc(NC(=O)COc3ccccc3C(C)(C)C)c2C#N)C1 (stereo unspecified) | -8% | -1%
CCOc1ccc(OCC)c(NC(=O)C(NS(=O)(=O)c2ccc(Br)s2)c2ccccc2)c1 (stereo unspecified) | 10µM* | -1%
COc1cc(/C=N/O)cc(Br)c1OCC(=O)NCc1ccccc1 | -23% | -11%
Cc1cc(C(=O)COC(=O)CC2Sc3ccccc3NC2=O)c(C)n1-c1ccccc1 (stereo unspecified) | u | -11%
COC(=O)C1=C(C)Nc2c(c(=O)n(C)c(=O)n2C)C1c1cccnc1 (stereo unspecified) | -11% | -4%
N#CNC(=Nc1ccc(F)cc1)SCc1ccccc1 | 25µM* | 2%
O=C(O)c1cccc(NC(=O)c2cccc(S(=O)(=O)N3CCCCC3)c2)c1 | 2% | -3%
COC(=O)C(C)Sc1nc2c([nH]c3ccccc32)c(=O)n1-c1ccc(OC)cc1 (stereo unspecified) | -2% | -4%
COc1ccc(CNC(=O)CN2C(=O)C3CCCN3c3ncc(Cl)cc32)cc1 (stereo unspecified) | -26% | -3%
O=C1C=C(c2cccs2)C[C@H](c2ccccc2)[C@H]1n1nnc([N+](=O)[O-])n1 | u | -8%
